Shown are actives, neighbours in structure and some others; about 2.4% of the full set was active somewhere.
D2 ag-1 = agonists of human D2 dopamine receptor | P14416 | HEK293 T-REx D2 cells, calcium flux agonist mode | activation, % at 2 µM | 340,000 compounds, 0.53% hits;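 active = activation over 3 SD above normal in the single-dose calcium agonist read, cut at about 30% in these data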
Target sequence (P14416 whole entry, looked up): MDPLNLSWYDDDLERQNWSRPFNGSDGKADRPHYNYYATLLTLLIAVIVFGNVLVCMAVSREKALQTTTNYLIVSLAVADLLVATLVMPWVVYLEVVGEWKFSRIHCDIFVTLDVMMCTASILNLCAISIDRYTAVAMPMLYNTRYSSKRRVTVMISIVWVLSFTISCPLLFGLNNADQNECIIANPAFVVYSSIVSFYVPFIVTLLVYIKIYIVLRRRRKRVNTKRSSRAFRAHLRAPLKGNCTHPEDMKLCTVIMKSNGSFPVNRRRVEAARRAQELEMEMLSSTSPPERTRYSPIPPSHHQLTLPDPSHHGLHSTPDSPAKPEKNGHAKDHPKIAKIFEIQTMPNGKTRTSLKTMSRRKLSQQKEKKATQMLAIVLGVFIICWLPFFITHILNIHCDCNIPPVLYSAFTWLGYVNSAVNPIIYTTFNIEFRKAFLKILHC
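Agonism scored from kinetic calcium signal (1 read/sec, 180 s) following compound pin transfer, after a 10 s baseline. Cells: HEK293 Trex line expressing inducible D2 receptor coupled to calcium, dye-loaded after overnight culture at 30 C.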
D2 PAM-1 = positive allosteric modulators of human D2 dopamine receptor | potentiation, % (test concentration not listed) | P14416 | DiscoveRx D2 beta-arrestin cells, luminescence, 90 min; 100% = 57 uM dopamine signal | 360,000 compounds, 0.23% hits; in the data active = potentiation above about 50%; inconclusive = mostly about 30% to 49%
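D2 cells co-treated with compound plus 50 nM dopamine (EC20) for 90 min at 37 deg C to detect potentiation. Beta-arrestin recruitment was read as enzyme-fragment luminescence after 1 h at ambient temperature. Full response was set by 57 uM dopamine.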
D2 ag-2 = human D2 receptor agonism in beta-arrestin assay | DiscoveRx PathHunter D2 beta-arrestin, luminescence, 90 min; 100% = 57 uM dopamine signal | activation, % (no concentration beside the values) | P14416 | 360,000 compounds, 0.084% hits; in the data active = activation above about 40%; inconclusive = between about 15% and that limit
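Agonist mode: compounds alone added to overnight-plated D2 PathHunter cells for 90 min at 37 C, with 57 uM final dopamine (EC100) defining full response. Beta-arrestin recruitment detected by chemiluminescent reagent, read after 1 h at ambient temperature.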
D2 antagonist = antagonizes the human D2 dopamine receptor. HEK293 TREx D2 cells, calcium flux, dopamine EC80. 340,000 compounds, 2% hits. P14416. AID 485344. inhibition, % at 10 µM; in the data active = inhibition above about 30%; inactive = below that, where a call was filed
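Antagonism is scored as inhibition of an EC80 dopamine-evoked calcium signal in a force-coupled, tetracycline-inducible HEK293 T-REx D2 line, with compound present 180 s before agonist.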
D2 PAM-2 = positive allosteric modulators of human D2 dopamine receptor; P14416; HEK293 T-REx D2, calcium flux, EC20 dopamine potentiation; potentiation, % at 10 µM; 340,000 compounds, 0.34% hits; AID 485347;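 active = potentiation over 3 SD above the plate norm, cut at about 30% in these data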
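Potentiation of an EC20 dopamine calcium response measured kinetically over 180 s, after a preceding 180 s compound-only read flagging agonists. Cells: inducible Hek293 Trex D2 line, 4000/well, cultured overnight at 30 C before dye loading.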
Numbers stand for hits.

`O=C(/C=C/c1cccc(F)c1)NC1CCN(Cc2ccccc2)CC1` gave D2 ag-1 inactive, D2 PAM-1 inactive, D2 ag-2 inactive, D2 antagonist 56 and D2 PAM-2 inactive.
Cn1c(C(=O)Nc2cccc(Cl)c2)cc2c(=O)n(C)c3ccccc3c21 was read as D2 ag-1 inactive and D2 PAM-2 inactive.
Screening COc1ccc(CC2(CO)CCN(Cc3cccc4nccnc34)CC2)cc1 returned D2 ag-1 inactive, D2 PAM-1 inactive, D2 ag-2 inactive, D2 antagonist inactive and D2 PAM-2 inactive.
Screening NNC(=O)CN1C(CN2CCOCC2)=Nc2ccc(Br)cc2C1c1ccccc1 (configuration not stated) returned D2 ag-1 inactive, D2 PAM-1 inactive, D2 ag-2 inactive, D2 antagonist 83 and D2 PAM-2 inactive.
`O=C1c2cccc3c(N4CCCCC4)ccc(c23)C(=O)N1c1ccccn1` gave D2 ag-1 37.3, D2 PAM-1 inactive, D2 ag-2 inactive, D2 antagonist inactive and D2 PAM-2 inactive.
`Cc1cc(O)c(C(c2ccccc2)N2CCN(c3ccccc3)CC2)c(=O)n1Cc1ccco1` (configuration not stated) gave D2 PAM-2 inactive.
For CCCn1nc(C(=O)NCc2ccc3c(c2)OCO3)c2ccccc2c1=O the results were D2 ag-1 inactive, D2 PAM-1 inactive, D2 ag-2 inactive, D2 antagonist inactive and D2 PAM-2 38.7.
Screening Cc1nc2ccccc2c2oc(C(=O)N3CC(C)CC(C)C3)cc12 (configuration not stated) returned D2 ag-1 inactive, D2 PAM-1 inactive, D2 ag-2 inactive, D2 antagonist inactive and D2 PAM-2 31.0.
Screening COc1ccc(C2(NC(C)=O)CCN(C(=O)c3ccco3)CC2)cc1 returned D2 ag-1 inactive, D2 PAM-1 inactive, D2 ag-2 inactive, D2 antagonist 32.9 and D2 PAM-2 inactive.
Screening COc1cccc(CNC(=O)Cn2cc3c(n2)-c2c(oc(C(=O)N4CCCC4)c2C)CC3)c1OC returned D2 ag-1 inactive and D2 PAM-2 inactive.
Screening CCN(CC)c1nn2c(=O)c(C(=O)NCCc3ccc(C)cc3)cnc2s1 returned D2 ag-1 inactive.
`COc1ccccc1N1CCN(C2CCN(C(=O)COc3cccc(C)c3)CC2)CC1` gave D2 ag-1 inactive, D2 PAM-1 inactive, D2 ag-2 inactive, D2 antagonist 69 and D2 PAM-2 inactive.
Screening CCOC(=O)c1cccc(NC(=O)C2CCN(S(=O)(=O)c3ccc4c(c3)oc(=O)n4C)CC2)c1 returned D2 PAM-2 inactive.
CC(C)(CO)Nc1nc(N2CCCC2)nc(N2CCCC2)n1 was read as D2 ag-1 inactive, D2 PAM-1 inactive, D2 ag-2 inactive, D2 antagonist 47 and D2 PAM-2 inactive.
`O=C(COc1ccccc1F)Nc1ccccc1OCc1cc(=O)n2ccccc2n1` gave D2 PAM-2 inactive.
Screening CCOc1ccc(NC(=O)N2CCC(N3CCCCC3)CC2)cc1 returned D2 ag-1 inactive and D2 PAM-2 inactive.
For CC1CCN(S(=O)(=O)c2cccc(C(=O)NCC3CCCO3)c2)CC1 (configuration not stated) the results were D2 ag-1 inactive, D2 PAM-1 inactive, D2 ag-2 inactive, D2 antagonist inactive and D2 PAM-2 inactive.
For Nc1nc(NCCc2ccccc2)nc(NCc2ccccc2)c1[N+](=O)[O-] the results were D2 ag-1 inactive, D2 PAM-1 inactive, D2 ag-2 inactive, D2 antagonist 45.2 and D2 PAM-2 inactive.
Screening CON(C)c1nc(Oc2ccc(=O)[nH]n2)nc(N(C)C)n1 returned D2 ag-1 inactive, D2 PAM-1 inactive, D2 ag-2 inactive, D2 antagonist inactive and D2 PAM-2 45.4.
CC(C)(C)c1ccc(C(=O)NCC(c2cccnc2)N2CCc3ccccc3C2)cc1 (configuration not stated) was read as D2 ag-1 inactive and D2 PAM-2 inactive.
`CCN1C(=O)CSc2ccc(C(=O)NCc3ccccc3)cc21` gave D2 ag-1 inactive, D2 PAM-1 inactive, D2 ag-2 inactive, D2 antagonist inactive and D2 PAM-2 inactive.
For Cc1ccc2c(c1)N(CC(=O)NCCc1c[nH]c3ccccc13)C(=O)CO2 the results were D2 ag-1 inactive, D2 PAM-1 inactive, D2 ag-2 inactive, D2 antagonist inactive and D2 PAM-2 60.
O=C1C2CCCN2C(=O)N1CCCN1CCN(c2cccc(Br)c2)CC1 (configuration not stated) was read as D2 ag-1 inactive, D2 PAM-1 inactive, D2 ag-2 inactive, D2 antagonist inactive and D2 PAM-2 inactive.
Screening Cc1nc(N2CCN(Cc3ccc4c(c3)OCO4)CC2)c2cc(-c3ccccc3)sc2n1 returned D2 ag-1 inactive, D2 PAM-1 inactive, D2 ag-2 inactive, D2 antagonist inactive and D2 PAM-2 inactive.
For Cc1cccc(-c2noc(CN(C3CCCCC3)S(=O)(=O)c3ccc(F)cc3)n2)c1 the results were D2 ag-1 inactive and D2 PAM-2 inactive.
`Cc1ccc(NC(=S)N2CCCC(c3nc4ccccc4[nH]3)C2)cc1` (configuration not stated) gave D2 PAM-1 inactive and D2 ag-2 inactive.
`COc1ccc(-c2cc3ccccc3n2CC(O)CN2CCC(C)CC2)cc1` (configuration not stated) gave D2 ag-1 inactive, D2 PAM-1 inactive, D2 ag-2 inactive, D2 antagonist 81 and D2 PAM-2 inactive.
O=C(Nc1ccc2c(c1)OCO2)c1cnn2cccnc12 was read as D2 ag-1 inactive, D2 PAM-1 inactive, D2 ag-2 inactive, D2 antagonist 68.9 and D2 PAM-2 inactive.
O=C(NC1CCN(Cc2ccccc2)CC1)c1ccccc1OCc1ccccc1Cl was read as D2 ag-1 inactive, D2 PAM-1 inactive, D2 ag-2 inactive, D2 antagonist 84 and D2 PAM-2 inactive.
CCCC(=O)Nc1cc(-c2nnc3c4ccccc4c(C)nn23)ccc1C was read as D2 ag-1 inactive and D2 PAM-2 inactive.
`O=C(Nc1ccccc1C(F)(F)F)N1CCC2(CC1)Oc1ccccc1C(=O)N2Cc1ccccc1F` gave D2 PAM-2 inactive.
CC(=O)c1cc(-c2ccc(F)cc2)n(CCC(=O)NCc2ccc(C)cc2)c1C was read as D2 ag-1 inactive and D2 PAM-2 inactive.
`COc1ccc(OC)c(S(=O)(=O)N2CCN(CC(O)COc3ccccc3)CC2)c1` (configuration not stated) gave D2 ag-1 inactive, D2 PAM-1 inactive, D2 ag-2 inactive, D2 antagonist 48 and D2 PAM-2 inactive.
For COc1ccccc1N1CCN(CCCCN2C(=O)C3CCCCN3C2=O)CC1 (configuration not stated) the results were D2 ag-1 inactive, D2 PAM-1 inactive, D2 ag-2 inactive, D2 antagonist 94 and D2 PAM-2 inactive.
Cc1cccc(OCCCN2CCCCCC2)c1 was read as D2 ag-1 inactive, D2 PAM-1 inactive, D2 ag-2 inactive, D2 antagonist 40.3 and D2 PAM-2 inactive.
`COc1ccc(C2=NN(C(=O)CSc3ncccn3)C(c3ccc(OC)cc3)C2)cc1` (configuration not stated) gave D2 ag-1 inactive, D2 PAM-1 inactive, D2 ag-2 inactive, D2 antagonist inactive and D2 PAM-2 inactive.
Screening COc1ccc(Cl)cc1NC(=O)C(OC)c1ccccc1 (configuration not stated) returned D2 ag-1 inactive, D2 PAM-1 inactive, D2 ag-2 inactive, D2 antagonist 30 and D2 PAM-2 inactive.

Screening results from PubChem BioAssay.
